High-throughput results as filed in PubChem BioAssay.
RMI FANCM FP: inhibitors of human RMI core complex binding to FANCM MM2. Fluorescence polarization, RMI core complex with F-MM2 peptide; hits give low values. FP signal (polarization) at 33 µM. 70,000 tested, 0.58% active. AID 1159607; in the data active means FP signal below about 40
An asterisk follows results filed as active; ! = not confirmed by another sample. The full list was thinned out, with hits kept by preference.

SMILES	RMI FANCM FP
C=CCc1c(C)c(C#N)c2nc3ccccc3n2c1NC(C)CC (stereo not given)	57
Cc1onc(-c2ccccc2)c1C(=O)NCCNC(=O)c1c(-c2ccccc2)noc1C	-22*
COc1ccc(-c2nc(SCC(=O)Nc3cc(C)on3)c3c(=O)n(C)c(=O)n(C)c3n2)cc1OC	70
Cc1c2c(n3c(nc4ccccc43)c1C#N)SCC2	24*
CC(C)c1cc(=O)[nH]c(-n2nc(-c3cccs3)cc2NC(=O)c2cccs2)n1	75
CC(C)(C)n1ncc2c(=O)n(CCC(=O)N3CCN(c4ncccn4)CC3)cnc21	65
Fc1ccc(Cn2c3ccccc3c3nn4cnnc4nc32)cc1	28*
CCN(CC)CCN(C(=O)c1cc(C)ccc1C)c1nc2c(SC)cccc2s1	73
COc1cc(NC(=O)Cn2nc3ccc(SC(C)C)nn3c2=O)cc(OC)c1	64
CN(Cc1ccco1)S(=O)(=O)c1ccc(C(=O)Nc2nc(-c3cccs3)cs2)cc1	62
CC1Cc2ccccc2N1C(=O)COc1cccc(Oc2ccccc2)c1 (stereo not given)	70
Cc1cc(C)c(C)c(-c2nnc(NC(=O)c3ccc([N+](=O)[O-])cc3[N+](=O)[O-])s2)c1C	60
Oc1c(Cl)cc(Cl)cc1C=Nc1ccc2nc[nH]c2c1	12*
COc1ccc(CC(=O)NCCNC(=O)c2ccc(NC(C)=O)cc2)cc1	68
Cc1c(Cl)ccc(S(=O)(=O)Nc2ccccc2C(=O)O)c1Cl	63
O=C(Nc1nnc(-c2ccc(F)cc2)o1)c1cc([N+](=O)[O-])ccc1Cl	63
CC1(C)COc2ccc(NC(=O)c3ccccc3Br)cc2NC1=O	69
CCOC(=O)Cn1c(=NC(=O)c2ccn(C)n2)sc2cc3c(cc21)OCO3	69
O=C(Cc1cccs1)NCc1ccc2[nH]c3c(c2c1)CCCC3	-1*
O=C(Nc1ccc2c(c1)N(S(=O)(=O)c1ccccc1)CCC2)C12CC3CC(CC(C3)C1)C2	59
O=[N+]([O-])c1ccc(S(=O)(=O)N2CCC(c3nc4ccccc4[nH]3)CC2)cc1	53
O=C1NC(CCC(=O)N2CCN(Cc3cccnc3)CC2)C(=O)Nc2ccccc21 (stereo not given)	60
O=C(Nc1nc(-c2ccc3c(c2)OCCO3)cs1)c1ccc2ncsc2c1	68
Cn1cc(C(=O)N2CCOCC2)cc(NC(=O)c2ccccc2C(F)(F)F)c1=O	61
Cc1ccc2oc(C(=O)Nc3cc(C(F)(F)F)ccc3Cl)cc2n1	53
SMILES	RMI FANCM FP
O=C(Nc1ccc(-c2nc3cccnc3s2)cc1)c1ccco1	155
CN1CCN(C(c2ccccc2)c2ccccc2)CC1	69
S=c1nccc(-c2ccc(-c3cccs3)s2)[nH]1	33*
CS(=O)(=O)c1cc([N+](=O)[O-])c(NC2CCS(=O)(=O)C2)c([N+](=O)[O-])c1 (stereo not given)	59
N#CCn1cnc2c(-c3ccccc3)csc2c1=O	62
O=C(CSc1nc2sc3c(c2c(=O)n1-c1ccccc1)CCCCC3)Nc1ccccc1	71
Cc1ccccc1OCC(=O)NCCc1ccc(N(C)C)cc1	70
CC(=O)N1CCc2c(sc(NC(=O)CS(=O)(=O)c3ccc(Cl)cc3)c2C(N)=O)C1	15*
CCOC(=O)c1sc(=NC(=O)c2ccc3ncsc3c2)n(C)c1C	61
Cc1ccc(CC(=O)Nc2nc3ccc(S(=O)(=O)N(C)C)cc3s2)cc1C	75
CN1C(=O)c2cccc(NC(=O)c3ccc(N(C)C)cc3)c2C1=O	68
CNNC(=O)Cn1nnc(-c2cc(C(F)(F)F)cc(C(F)(F)F)c2)n1	58
CC(CNC1CCCCC1)OC(=O)c1ccccc1 (stereo not given)	19*
Cc1cc(=S)nc(-c2ccccn2)[nH]1	55
CC(=O)Nc1cccc(NC(=O)CSc2nc(CC(=O)NCc3ccc(F)cc3)cs2)c1	65
CN1CCCc2cc(C(CNC(=O)C(=O)Nc3ccc(F)c(F)c3)N3CCOCC3)ccc21 (stereo not given)	67
O=c1ccc2cc(O)c(O)cc2o1	41
CCOC(=O)N1CCc2c(sc(NC(=O)c3cccc(C)c3)c2C(N)=O)C1	65
CCC(=O)Oc1cccc(N2C(=O)C3CCCCC3C2=O)c1 (stereo not given)	53
Cc1cc(Cl)c(Cl)cc1S(=O)(=O)Nc1ccccc1C(=O)O	63
Nc1nc2ncc(=O)[nH]c2c(=O)[nH]1	26*
CCOC(=O)Cn1c(=NC(=O)c2ccccc2Br)sc2cccc(F)c21	63
C(=N/Nc1nnc(-c2ccccc2)c(-c2ccccc2)n1)/c1ccncc1	56
CCOC(=O)c1ccc(NC(=O)NNC(=O)c2ccc(=O)n(Cc3ccc(C)cc3)c2)cc1	63
O=c1nc2s/c(=C/c3ccccn3)c(=O)n2nc1-c1ccccc1	21*
SMILES	RMI FANCM FP
COC(=O)/C(C#N)=C\c1cc([N+](=O)[O-])ccc1N1CCCC1	95
Cc1[nH]c2ccccc2c1C(c1ccc(C(C)C)cc1)c1c(C)[nH]c2ccccc12	29*
CN1C(=O)c2cccc(N)c2C1=O	-41*
Cc1onc(-c2ccccc2Cl)c1C(=O)Nc1ccc2c(c1)COCO2	1*
Cc1cc(=O)[nH]c(-n2nc(C)cc2NC(=O)/C=C/c2ccc3c(c2)OCO3)n1	54
N/C(N=Nc1ccccc1)=N/Nc1ccccc1	52
CCN1CCc2c(sc(NC(=O)c3ccnn3C)c2C(N)=O)C1	68
CC(C)N1CCc2c(sc(NC(=O)CCS(=O)(=O)c3ccc(Cl)cc3)c2C(N)=O)C1	55
O=C(O)c1cc2cccnc2[nH]c1=O	67
S=c1nc[nH][nH]1	58
N#Cc1c(-c2ccco2)cc(-c2ccco2)[nH]c1=O	-9
CCS(=O)(=O)c1cccc(C(=O)Nc2nnc(C3=COCCO3)o2)c1	53
CCOc1cccc2cc(-c3csc(NC(=O)c4ccc(S(=O)(=O)N5CCCc6ccccc65)cc4)n3)oc12	54
CCN1CCCc2cc(CCNC(=O)NC(C)(C)C)ccc21	65
Cc1cc2cc(CNC(=O)c3ccccc3Cl)ccc2n1C	30*
COCC(=O)N1CCCc2ccc(NS(=O)(=O)c3cccs3)cc21	73
O=C(CC1NCCN(Cc2ccccc2)C1=O)N/N=C\c1cc(Cl)cc(Cl)c1O (stereo not given)	35*!
C=CCN1C(=O)C(C)(C)COc2ccc(NS(=O)(=O)c3ccc(CC)s3)cc21	65
Fc1ccc2nc(Nc3nnc(-c4cccs4)o3)sc2c1	84
CCOC(=O)c1c(C)oc2c1c(C=NC1CC(C)(C)NC(C)(C)C1)c(O)c1ccccc12	8*
NC(=O)c1oc2ccccc2c1NC(=O)C1=COCCO1	63
O=C(CS(=O)(=O)c1ccc(Cl)cc1)Nc1ccc(F)c(F)c1F	57
Clc1ccc(SCc2nn[nH]n2)cc1	61
Cc1ccc(S(=O)(=O)NCCCN2CCN(c3ccccc3)CC2)cc1	62
Cc1nc(-c2ccc(S(=O)(=O)N3CCc4ccccc4C3)s2)cs1	60
SMILES	RMI FANCM FP
COC(=O)c1ccc(NC(=O)CS(=O)(=O)c2cccs2)cc1	170
C=CCN1C(=O)C(C)(C)COc2ccc(NS(=O)(=O)Cc3cccc(Cl)c3)cc21	64
CCN1CCc2c(sc(NC(=O)CS(=O)(=O)c3ccc(F)cc3)c2C(N)=O)C1	13*
CC(=O)Nc1ccc(/C=N\NC(=O)N/N=C\c2ccc(NC(C)=O)cc2)cc1	53
O=C(O)c1cc(O)c2c(c1)C(=O)c1cc(O)cc(O)c1C2=O	57
O=C(/C=C\c1ccco1)/C=C/c1ccc(-c2ccc(Br)cc2)o1	8*
Fc1cccc2sc(Nc3nc4c(F)cccc4s3)nc12	70
CCOC(=O)c1c(-c2ccccc2)oc2c1cc(NS(=O)(=O)c1ccc(C)cc1C)c1ccccc12	60
CCCc1c(C(=O)NC2CCN(Cc3ccccc3)CC2)cnn1-c1ccccc1	59
CN1C(=O)c2cccc(NC(=O)c3c(F)cccc3Cl)c2C1=O	69
Cc1ccc(S(=O)(=O)OCC(NC(=O)OC(C)(C)C)C(=O)OCc2ccccc2)cc1 (stereo not given)	62
CN(/N=C\c1cc(Cl)cc(Cl)c1O)c1ccc([N+](=O)[O-])cn1	44
